Source: the supplement of paper PMC6555819

How the values were obtained:
Test in all cases: PBM binding z-score (relative to random genomic background probes); higher = stronger binding; sequences stand for … in GC…GCGATTGACAGCGTAGAATGAAGG
[1] = system: RARb homodimer (NR concentration 270 nM)
Summary of the method: (§1)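 For binding z-scores, the reference was random background probes on custom Agilent 4×180K protein-binding microarrays. These arrays were incubated 1 h with ligand-free nuclear receptor dimers in PBS pH 7.4, 2% milk, 0.02% Triton X-100, 1 mM DTT, 0.2 mg/mL BSA and 0.4 mg/ml salmon testes DNA. Fluorescence was scanned after antibody detection of each partner (one per run) and regression-normalized.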

[2] = system: RARg:RXRa (NR concentration 270 nM, RXRa partner concentration 90 nM)
Summary of the method: as §1

[3] = system: RARg homodimer (NR concentration 270 nM)
Summary of the method: as §1

[4] = system: RXRa DBDmut IVT, anti-RXR (DBD mutation: RXRa K156A/R161A, NR concentration 90 nM)
Summary of the method: as §1

[5] = system: RXRa homodimer (NR concentration 180 nM)
Summary of the method: as §1

[6] = system: THRa:RXRa (NR concentration 90 nM, RXRa partner concentration 90 nM)
Summary of the method: as §1

[7] = system: THRa homodimer (NR concentration 90 nM)
Summary of the method: as §1

[8] = system: VDR:RXRa (NR concentration 270 nM, RXRa partner concentration 90 nM)
Summary of the method: as §1

[9] = system: VDR homodimer (NR concentration 270 nM)
Summary of the method: as §1

Sequence	PBM binding z-score [1]	PBM binding z-score [2]	PBM binding z-score [3]	PBM binding z-score [4]	PBM binding z-score [5]	PBM binding z-score [6]	PBM binding z-score [7]	PBM binding z-score [8]	PBM binding z-score [9]
TCTAGGAGGACACGAAAGGTCAGAGCTCGACATC	4.84	4.88	5.11	1.35	4.21	3.98	1.4	3.42	0.994
CGAACTAGGTCAAGGAAAGTGAATCTCCGCACGC	2.71	3.5	3.7	1.16	2.43	2.42	0.746	1.02	0.143
TCTAGCAAGCCAGAGGGTCACTCAAGAGGTACGG	2.11	1.94	1.39	-0.198	2.18	1.43	-0.484	1.32	0.431
AATACAGGGTCATCGTAGGCTAGAGTACGCACAG	3.49	5.66	5.17	3.57	6.87	4.05	1.63	5.2	4.03
TCATATAGGTAAAGGTTAAAGTCGAACGATATGA	2	2.68	2.28	1.27	3.91	1.81	-0.146	1.98	0.675
CCAGACAGGTGAGAAGGTATCTCAGCCTCGATTA	-0.0686	0.015	0.26	0.0467	0.0793	-0.219	-0.183	-0.224	-0.56
TTACCAGGGTGAAAGGTCGTTGATGCACGCCTTG	2.58	3.82	1.48	0.566	6.13	2.9	0.639	3.28	1.87
TCATGTAGATCAACAGGAGGTTAAGAAAGATCGA	0.329	0.904	0.374	0.621	1.04	0.683	-0.647	0.591	0.15
CCTACTGTGCCATCAGGTCATTGATATCAACGTT	2.98	2.18	1.93	1.69	1.53	3.64	3.95	2.56	2.39
TCTTGTAGACCAGCAGGTTAAGAAAGCTGGCCAA	0.0516	-0.0399	-0.6	0.357	0.393	0.00833	-0.609	0.209	-0.234
CCGACTGGGGCAAGTTTACCATAACGCACAGCCA	0.697	0.446	0.667	0.533	0.261	-0.0579	-0.484	0.191	0.132
AGAATGAGATTATACGTAGATCAGGGAAGAAAGT	-0.466	0.0162	0.288	-0.678	-0.166	-0.438	-0.705	-0.367	0.0852
AATACCGGGTCATCGTAGGCCAGAGTACGCACAG	3.19	4.84	4.28	2.45	5.06	4.59	1.69	4.42	3.06
